According to PubChem BioAssay AID686979 (National Center for Advancing Translational Sciences (NCATS), 2013):
Where “and” joins values, the source holds several entries; their conditions need not be identical. Equal entries are not always repeated. Screen size: about 420,000 compounds; about 50,000 (12%) were called active. About 26% were inconclusive and are not listed. What follows is part of a selection rich in actives, with near analogues and random picks from the rest. Unmarked numbers belong to inactive results. The call rests on the fitted dose curve; in most records, active means well fitted inhibition curve with a large enough effect; inconclusive means small, poorly fitted or top-dose-only effect; inactive means flat fitted curve, though single readings scatter.

experiment: qHTS for Inhibitors of human tyrosyl-DNA phosphodiesterase 1 (TDP1): qHTS in cells in presence of CPT; conditions: chicken DT40 Tdp1-/-;hTDP1 cells + 20 nM CPT, ATP luminescence, 48 h; series mostly up to 46.2 µM; activity change, negative = growth inhibition: at the top concentration; further: nearly all actives have a fitted effect of over 55% in size
In short: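 Cell growth measured by CellTiter-Glo luminescence after a minimum 48 h, 37 C compound exposure with 20 nM CPT in Tdp1-knockout DT40 cells stably expressing hTDP1, seeded 400/well; qHTS titration format.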
On the % scale 0 is the no-effect control and ±100 the full control effect; potency means the concentration at half of the fitted maximal effect.

Row | SMILES | activity change, negative = growth inhibition | Potency
1 | COc1cccc(NC(=O)c2cc(S(=O)(=O)N3CCc4ccccc43)cn2C)c1 | 1.38% | –
2 | O=C1OCCOC2CCCc3oc(-c4ccccc4)c1c32 (stereo not given) | -12.7% | –
3 | CC(C)N(c1ccccc1)c1ncnc(NCCC(=O)O)c1[N+](=O)[O-] | -14.3% | –
4 | CN(C)CCCN(C(=O)COc1ccccc1)c1nc2c(Cl)cccc2s1 | -17.7% | –
5 | Cc1ccccc1OCC(=O)Nc1ccc2c(c1)ncn2C | 5.53% | –
6 | COc1ccccc1CNS(=O)(=O)c1ccc2c(c1)NC(=O)CS2 | -27.9% | –
7 | CC1CCN(CCC(=O)Nc2ccccc2)CC1 | -1.21% | –
8 | Oc1cccc(CCc2ccccn2)c1 | -10.9% | –
9 | CCOC(=O)C1CCN(C(=O)c2cccc(S(=O)(=O)N(CC)c3ccccc3)c2)CC1 | – | 14.6 µM (active)
10 | COc1ccccc1N(C)S(=O)(=O)c1ccc(C(=O)N2CCC(C(N)=O)CC2)cc1 | -21% | –
11 | C=CCNC(=S)N/N=C/c1ccc(C)s1 | – | 4.61 µM (active)
12 | CCN(CC)C(=O)CS(=O)CC(=O)Nc1cc(OCCOC)c(Cl)cc1Cl (stereo not given) | -0.33% | –
13 | COc1ccc(OC)c(/C=N/NC(=O)c2ccc[n+](CC(=O)c3ccccc3)c2)c1 | -15.7% | –
14 | Cc1c(NC(=O)CCCOc2ccccc2)cccc1[N+](=O)[O-] | -6% | –
15 | C[C@H]1CN([C@@H](C)CO)S(=O)(=O)c2ccc(-c3cccc(F)c3)cc2O[C@@H]1CN(C)C | -11.3% | –
16 | Cc1cccc(CCNS(=O)(=O)c2ccc3c(c2)NC(=O)CO3)c1 | -23.9% | –
17 | COc1ccc(-c2nc(CS(=O)CC(=O)NCc3ccccn3)c(C)o2)cc1 (stereo not given) | – | 18.4 µM (active)
18 | CC(C)Oc1ccc(CNC(=O)C2CCN(c3nc4ccccc4n(C)c3=O)CC2)cc1 | -5.18% | –
19 | Cc1cc(C)n(-c2nc(O)cc(=O)[nH]2)n1 | 8.2% | –
20 | CC(C)C(NC(=O)c1c(F)cccc1F)C(=O)NNC(=O)c1ccccc1 (stereo not given) | 16.2% | –
21 | CC(=O)Nc1cccc(NC(=O)CSc2cn(CC(=O)N3CCCC3)c3ccccc23)c1 | -26.7% | –
22 | CC(C)c1c(O)nc(SCCOc2ccc(Cl)cc2)[nH]c1=O | -21.2% | –
23 | Cn1c(CC2Sc3ccccc3NC2=O)nnc1SCC(=O)c1ccc(Cl)cc1 (stereo not given) | -7.86% | –
24 | COc1ccccc1CNC(=O)[C@@H]1CCCN1C(=O)[C@@H]1Cc2ccccc2CN1C(=O)OC(C)(C)C | – | 18.4 µM (active)

Row | SMILES | activity change, negative = growth inhibition | Potency
25 | O=c1cnnc(Nc2ccccc2F)[nH]1 | -6.88% | –
26 | COc1ccc(/C(C)=N/N2CCOCC2)c(O)c1 | 2.69% | –
27 | Cn1cnc(S(=O)(=O)N2C[C@@H](O)COC[C@@H]3O[C@H](CC(=O)NC4CCC4)CC[C@H]32)c1 | 1.21% | –
28 | O=C(Nc1c[nH]c(=O)[nH]c1=O)OCc1ccccc1 | -14.3% | –
29 | CCCC(C(=O)n1nc(C)cc1C)C(NS(=O)(=O)c1ccc(C)cc1)c1ccccc1 (stereo not given) | – | 16.4 µM (active)
30 | FC(F)(F)c1ccc2nnc(-c3c(Cl)cccc3Cl)n2c1 | 0.574% | –
31 | O=C(NCc1ccccn1)c1c(O)c2c([nH]c1=O)CCCC2 | -28.7% | –
32 | OCC1(CO)CC2(C1)CC(CO)(CO)C2 | 17.5% | –
33 | O=C(CNC(=O)OCc1ccccc1)NC1CCCCNC1=O (stereo not given) | 1.86% | –
34 | O=C(c1cccs1)n1nc(NCc2ccccc2)nc1NCc1ccccc1 | -2.83% | –
35 | CC(C)Oc1cc(F)ccc1-c1cc(C(=O)Nc2cccc(Cl)c2)[nH]n1 | – | 18.4 µM (active)
36 | COc1ccc(C)cc1Nc1nc(-c2c(C)[nH]c3ccccc23)cs1 | -20.2% | –
37 | O=c1onc(-c2c(F)cccc2F)n1-c1ccccc1Cl | -18.9% | –
38 | CCc1ccc(C2CC(=O)c3c([nH]c(C(=O)OCc4ccc(C)cc4)c3C)C2)cc1 (stereo not given) | – | 6.51 µM (active)
39 | Cn1c(SCC(=O)N/N=C/c2ccc(O)c(O)c2)nc2ccccc21 | -81.7% | –
40 | O=C(CN1CCN(c2ccc(O)cc2)CC1)Nc1ccc(-c2ccccc2)cc1 | -17.9% | –
41 | Cc1nc2sc(C(c3ccco3)N3CCOCC3)c(O)n2n1 (stereo not given) | -5.57% | –
42 | COc1ccc(/C=N/Nc2nc3ccccc3o2)cc1OC | 2.57% | –
43 | O=C(COc1ccccc1)Nc1cc2c3c(c1)CC(=O)N3CCC2 | -29.3% | –
44 | COc1cc(CN2CCCC(C(=O)c3ccc(SC)cc3)C2)cc(Cl)c1O (stereo not given) | – | 11.6 µM (active)
45 | Cc1cccc(NC(=O)COC(=O)c2ccccc2OCc2cccc(Br)c2)c1 | – | 17.8 µM (active)
46 | N/C(=N\OC(=O)Nc1ccc(Cl)c(Cl)c1)c1ncc(C(F)(F)F)cc1Cl | -26.8% | –
47 | Cc1ccc(S(=O)(=O)N2CCOCC2)cc1NC(=O)COC(=O)c1cnccn1 | -0.832% | –
48 | COc1ccc(N(CC(=O)Nc2ccc(C)cc2C)S(=O)(=O)c2ccccc2[N+](=O)[O-])c(OC)c1 | -27.2% | –

Row | SMILES | activity change, negative = growth inhibition | Potency
49 | O=S(=O)(Nc1ccccn1)c1cccc(S(=O)(=O)c2ccc(Cl)cc2)c1 | 2.88% | –
50 | CCOC(=O)c1ccc(Nc2cc(C)nc3nc(C)nn23)cc1 | 1.9% | –
51 | COc1ccc2c(c1OC)C(=O)OC2Nc1nc(-c2ccccc2)cs1 (stereo not given) | – | 2.31 µM (active)
52 | CC[C@]12c3[nH]c4cc(CCC(=O)N(C)C)ccc4c3CCN1C(=O)[C@@H](CC(=O)NCCCN(C)C)C[C@@H]2C(=O)N1CCN(C(=O)c2ccco2)CC1 | 1.51% | –
53 | CCCCc1nn2c(=O)cc(COC(=O)c3ccccc3NC(=O)C(C)(C)C)nc2s1 | -2.59% | –
54 | COc1ccc(Nc2ncc(C(=O)N3CCN(c4ccccc4OC)CC3)c3ccccc23)cc1 | – | 29.1 µM (active) and 13 µM (active)
55 | CCCCOc1ccc(NC(=O)c2cc3c(n(-c4ccc(Cl)cc4)c2=O)CCCC3=O)cc1 | -1.03% | –
56 | COc1c(F)c(F)c(-c2csc(N)n2)c(F)c1F | -0.225% | –
57 | CN1CCCCCC1C(=O)NCCN1Cc2ccccc2OC(c2ccsc2)C1 (stereo not given) | 11.9% [at 9.04 µM] | –
58 | CCOC(=O)c1cc2cc3ccccc3cc2oc1=O | 1.87% | –
59 | Cc1ccc(S(=O)(=O)N(C)C)cc1NC(=O)CN1c2cccc3cccc(c23)S1(=O)=O | -24.2% | –
60 | CC(=O)Nc1ccc(S(=O)(=O)Nc2cccc(NC(=O)C(C)(C)C)c2)cc1 | -20.3% | –
61 | CC(C)Cn1c(SCC(=O)Nc2ccc(Cl)cc2F)nc(O)cc1=O | 26.8% | –
62 | COc1cc(OC)cc(C(=O)NC2CCN(C(=O)N3c4ccccc4Sc4ccccc43)CC2)c1 | – | 29.1 µM (active)
63 | Cc1ncoc1C(=O)N1CCCC(C(=O)c2ccc3c4c(cccc24)CC3)C1 (stereo not given) | – | 18.4 µM (active)
64 | O=C(NNC(=O)c1ccccc1O)c1ccccc1O | – | 5.17 µM (active)
65 | CC(C)(Oc1ccc(Cl)cc1)C(=O)OCC(=O)NCCc1ccc(S(N)(=O)=O)cc1 | -16.8% | –
66 | CC(=O)c1cccc(NC(=O)CN2C(=O)c3cccnc3Oc3ccc(Cl)cc32)c1 | – | 18.4 µM (active)
67 | COc1ccc(CCNC(=O)CCC(=O)NC2CCCCC2)cc1OC | -17.8% | –
68 | Cc1ccc(N(CCC(=O)O)S(=O)(=O)c2cccc(C(F)(F)F)c2)cc1 | 0.774% | –
69 | NC(=O)COc1ccc(C23CC4CC(CC(C4)C2)C3)cc1 | -20.8% | –
70 | CCCOC1CCCN(Cc2cn(C)nc2-c2ccccc2F)C1 (stereo not given) | 17% | –
